Measured values from the supplement of paper PMC11732987, “Enantioselective OTUD7B fragment discovery through chemoproteomics screening and high-throughput optimisation” (Communications Chemistry, 2025).
Values without a mark were called inactive.

What was measured:
Assay in all cases: log2 ratio of Biotin-Ahx-Ub-VS probe labelling (fragment/DMSO); higher = less target engagement (more negative = stronger competition), active = hit call of the paper (q ≤ 0.05, log2 ratio ≤ -1)
Details in all cases: compound concentration: 200 uM; treatment time: 3 h
[1] = biological target: T1, OTUD6B (UniProt Q8N6M0)
T1 sequence (whole entry): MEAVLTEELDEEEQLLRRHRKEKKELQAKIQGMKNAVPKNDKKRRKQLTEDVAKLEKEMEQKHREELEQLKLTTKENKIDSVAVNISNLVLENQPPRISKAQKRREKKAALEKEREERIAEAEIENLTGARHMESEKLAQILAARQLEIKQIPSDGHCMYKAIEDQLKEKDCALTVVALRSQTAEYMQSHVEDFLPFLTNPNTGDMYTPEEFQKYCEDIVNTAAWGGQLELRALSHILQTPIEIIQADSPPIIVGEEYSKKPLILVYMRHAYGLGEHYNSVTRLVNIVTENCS
How it was run: (§1)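 The table lists average log2 ratios of fragment over vehicle, from an unpaired t-test on global-median-normalised Spectronaut label-free quantities. Proteins with ≥2 unique peptides were used. Samples were HEK293T lysate (495 µg) treated in triplicate with fragment at 200 µM or vehicle for 3 h, then with Biotin-Ahx-Ub-VS (0.5 µM final) for 1 h, with labelled DUBs NeutrAvidin-enriched and run by diaPASEF LC-MS/MS.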

[2] = biological target: T2, OTUD7B (UniProt Q6GQQ9)
T2 sequence (whole entry): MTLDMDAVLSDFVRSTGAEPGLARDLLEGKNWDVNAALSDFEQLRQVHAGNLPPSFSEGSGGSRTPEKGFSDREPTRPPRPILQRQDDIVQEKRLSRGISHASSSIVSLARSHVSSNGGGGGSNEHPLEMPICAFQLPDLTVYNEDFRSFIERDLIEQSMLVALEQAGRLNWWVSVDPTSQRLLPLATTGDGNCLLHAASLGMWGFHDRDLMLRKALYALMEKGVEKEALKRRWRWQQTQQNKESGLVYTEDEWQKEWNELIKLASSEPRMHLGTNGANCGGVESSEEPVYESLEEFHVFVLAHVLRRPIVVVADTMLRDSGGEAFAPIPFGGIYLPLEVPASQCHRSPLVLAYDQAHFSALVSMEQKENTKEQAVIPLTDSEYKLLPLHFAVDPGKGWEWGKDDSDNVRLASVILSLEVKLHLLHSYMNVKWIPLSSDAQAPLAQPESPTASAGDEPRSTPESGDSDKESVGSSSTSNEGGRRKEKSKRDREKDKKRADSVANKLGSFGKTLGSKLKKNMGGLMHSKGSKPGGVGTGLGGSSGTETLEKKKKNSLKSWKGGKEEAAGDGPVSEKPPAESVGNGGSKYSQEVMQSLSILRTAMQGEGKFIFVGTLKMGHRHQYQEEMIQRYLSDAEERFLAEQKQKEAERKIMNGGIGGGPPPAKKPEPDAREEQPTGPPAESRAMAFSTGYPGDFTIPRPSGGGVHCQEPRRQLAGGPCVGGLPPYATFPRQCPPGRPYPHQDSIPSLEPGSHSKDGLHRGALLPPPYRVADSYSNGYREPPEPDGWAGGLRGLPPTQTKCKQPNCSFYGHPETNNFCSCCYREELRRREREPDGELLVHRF
How it was run: as §1

[3] = biological target: PRPF8 (UniProt Q6P2Q9)
How it was run: as §1

[4] = biological target: T3, PSMD7 (UniProt P51665)
T3 sequence (whole entry): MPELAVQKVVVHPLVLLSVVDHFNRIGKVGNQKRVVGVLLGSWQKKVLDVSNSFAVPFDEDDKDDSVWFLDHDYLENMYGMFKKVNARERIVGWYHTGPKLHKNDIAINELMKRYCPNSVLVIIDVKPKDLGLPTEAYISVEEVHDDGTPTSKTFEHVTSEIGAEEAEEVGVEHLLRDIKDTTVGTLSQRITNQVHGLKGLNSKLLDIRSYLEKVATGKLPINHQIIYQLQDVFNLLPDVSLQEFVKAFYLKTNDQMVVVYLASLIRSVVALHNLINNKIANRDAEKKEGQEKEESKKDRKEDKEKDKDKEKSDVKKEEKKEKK
How it was run: as §1

[5] = biological target: UCHL1 (UniProt P09936)
Sequence of UCHL1 (P09936 whole entry, looked up): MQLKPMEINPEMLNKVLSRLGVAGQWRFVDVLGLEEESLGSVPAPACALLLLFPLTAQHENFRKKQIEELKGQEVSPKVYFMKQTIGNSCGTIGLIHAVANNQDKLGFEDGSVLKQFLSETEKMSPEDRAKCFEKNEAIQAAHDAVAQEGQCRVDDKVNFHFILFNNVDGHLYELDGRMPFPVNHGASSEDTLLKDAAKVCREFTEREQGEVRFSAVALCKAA
How it was run: as §1

[6] = biological target: T4, UCHL3 (UniProt P15374)
T4 sequence (whole entry): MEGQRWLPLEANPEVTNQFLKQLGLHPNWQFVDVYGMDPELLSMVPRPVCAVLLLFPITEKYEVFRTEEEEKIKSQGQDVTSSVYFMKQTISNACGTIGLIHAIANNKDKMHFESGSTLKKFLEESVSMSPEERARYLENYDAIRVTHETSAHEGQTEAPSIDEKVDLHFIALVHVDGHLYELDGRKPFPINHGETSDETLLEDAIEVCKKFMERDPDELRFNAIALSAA
How it was run: as §1

[7] = biological target: T5, UCHL5 (UniProt Q9Y5K5)
T5 sequence (whole entry): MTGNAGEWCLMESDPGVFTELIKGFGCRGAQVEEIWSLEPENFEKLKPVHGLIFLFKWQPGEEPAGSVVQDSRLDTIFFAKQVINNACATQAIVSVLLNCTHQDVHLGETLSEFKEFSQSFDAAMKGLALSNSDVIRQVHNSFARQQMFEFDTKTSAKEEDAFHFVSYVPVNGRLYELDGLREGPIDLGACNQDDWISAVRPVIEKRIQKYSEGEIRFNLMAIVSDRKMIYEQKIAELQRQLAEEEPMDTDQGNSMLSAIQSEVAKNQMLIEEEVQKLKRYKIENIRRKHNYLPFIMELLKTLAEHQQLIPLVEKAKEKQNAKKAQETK
How it was run: as §1

[8] = biological target: USP10 (UniProt Q14694)
Sequence of USP10 (Q14694 whole entry): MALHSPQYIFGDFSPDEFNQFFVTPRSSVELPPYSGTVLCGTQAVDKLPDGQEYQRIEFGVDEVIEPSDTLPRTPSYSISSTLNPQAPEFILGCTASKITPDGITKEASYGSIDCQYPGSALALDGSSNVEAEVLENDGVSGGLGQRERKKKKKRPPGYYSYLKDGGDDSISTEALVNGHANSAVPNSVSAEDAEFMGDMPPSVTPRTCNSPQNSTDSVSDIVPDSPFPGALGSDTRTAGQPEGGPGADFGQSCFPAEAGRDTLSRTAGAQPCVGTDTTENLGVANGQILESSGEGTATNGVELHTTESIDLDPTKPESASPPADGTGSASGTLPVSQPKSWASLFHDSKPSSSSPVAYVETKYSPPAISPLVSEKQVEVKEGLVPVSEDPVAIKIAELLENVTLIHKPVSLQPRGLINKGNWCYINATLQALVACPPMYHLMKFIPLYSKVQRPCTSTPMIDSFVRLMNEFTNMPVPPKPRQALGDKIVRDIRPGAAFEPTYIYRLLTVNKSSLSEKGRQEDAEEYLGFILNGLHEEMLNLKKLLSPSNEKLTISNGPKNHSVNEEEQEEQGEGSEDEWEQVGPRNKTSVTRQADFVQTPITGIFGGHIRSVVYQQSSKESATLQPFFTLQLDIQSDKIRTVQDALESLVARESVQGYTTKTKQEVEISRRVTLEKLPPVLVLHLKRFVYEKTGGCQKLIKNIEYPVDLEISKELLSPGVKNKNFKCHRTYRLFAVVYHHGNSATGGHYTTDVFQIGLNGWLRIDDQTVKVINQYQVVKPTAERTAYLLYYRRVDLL
How it was run: as §1

[9] = biological target: T6, USP15 (UniProt Q9Y4E8)
T6 sequence (whole entry): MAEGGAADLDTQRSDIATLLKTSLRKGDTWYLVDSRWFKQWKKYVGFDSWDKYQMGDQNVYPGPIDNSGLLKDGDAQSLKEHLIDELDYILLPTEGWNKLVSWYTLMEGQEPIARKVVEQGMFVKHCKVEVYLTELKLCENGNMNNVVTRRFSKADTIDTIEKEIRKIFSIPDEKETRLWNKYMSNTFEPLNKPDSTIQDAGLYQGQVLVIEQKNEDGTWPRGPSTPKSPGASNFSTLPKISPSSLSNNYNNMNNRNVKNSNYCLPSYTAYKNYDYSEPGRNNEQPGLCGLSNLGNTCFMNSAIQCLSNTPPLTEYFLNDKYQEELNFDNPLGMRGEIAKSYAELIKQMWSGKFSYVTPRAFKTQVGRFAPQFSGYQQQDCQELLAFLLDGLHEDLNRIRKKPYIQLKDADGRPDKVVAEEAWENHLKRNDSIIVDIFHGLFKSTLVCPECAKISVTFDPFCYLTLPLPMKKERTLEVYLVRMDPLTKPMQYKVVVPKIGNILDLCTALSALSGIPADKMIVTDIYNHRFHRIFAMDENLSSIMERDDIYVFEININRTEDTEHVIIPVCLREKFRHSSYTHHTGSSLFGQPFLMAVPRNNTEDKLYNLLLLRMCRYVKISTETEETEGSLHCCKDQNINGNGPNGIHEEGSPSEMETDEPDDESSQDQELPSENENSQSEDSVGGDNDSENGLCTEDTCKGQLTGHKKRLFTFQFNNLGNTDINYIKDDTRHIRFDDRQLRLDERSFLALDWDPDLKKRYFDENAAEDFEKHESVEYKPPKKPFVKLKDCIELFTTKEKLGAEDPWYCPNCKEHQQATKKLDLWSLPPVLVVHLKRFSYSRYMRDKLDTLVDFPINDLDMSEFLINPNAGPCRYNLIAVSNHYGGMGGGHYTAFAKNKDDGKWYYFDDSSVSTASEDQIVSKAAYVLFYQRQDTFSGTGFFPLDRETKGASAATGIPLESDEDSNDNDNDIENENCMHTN
How it was run: as §1

O=C(CCl)N1CCC2(CCC(O)CC2)CC1
log2 ratio of Biotin-Ahx-Ub-VS probe labelling [1]: -0.306
log2 ratio of Biotin-Ahx-Ub-VS probe labelling [2]: -0.236
log2 ratio of Biotin-Ahx-Ub-VS probe labelling [3]: -0.102
log2 ratio of Biotin-Ahx-Ub-VS probe labelling [4]: -0.109
log2 ratio of Biotin-Ahx-Ub-VS probe labelling [5]: -1.76 (active)
log2 ratio of Biotin-Ahx-Ub-VS probe labelling [6]: 0.404
log2 ratio of Biotin-Ahx-Ub-VS probe labelling [7]: -0.157
log2 ratio of Biotin-Ahx-Ub-VS probe labelling [8]: -0.17
log2 ratio of Biotin-Ahx-Ub-VS probe labelling [9]: -0.243
